Data: ChEMBL document CHEMBL4513216, “Probing the Open Global Health Chemical Diversity Library for Multistage-Active Starting Points for Next-Generation Antimalarials” (ACS Infect Dis, 2020)
In all, about 69,000 compounds went through this assay and about 8,600 (12%) showed an effect of 50% or more. What follows is part of a selection rich in strong results, with near analogues and random picks from the rest.

Each molecule was assayed on Plasmodium berghei (assay: Screen against P. berghei liver stage (PbLuc), transformed with Luciferase, at 10uM). Details: tested at 10 uM.
Format: functional, HepG2

Going from `CC(c1nc(C2CC2)no1)N1CCN(Cc2nnc(C3CC3)o2)CC1` (centres undefined) to `c1sc(C2CCCCC2)nc1CN1CCn2c(nnc2C2CC2)C1`, the INHIBITION rises from -51.5% to 38.8%.

Compared with `Cc1c(C(=O)NC(C)CC(=O)c2cccs2)cnn1C` (centres undefined), `Cc1cnn(CC(C)NCc2ccc(OCC(N)=O)cc2)c1` (centres undefined) is higher in INHIBITION: 40.6% for the first, 58.5% for the second.

Going from `CC(=O)N1CCCN(C(=O)c2ccc(Sc3ccccn3)cc2)CC1` to `c1ccc(-c2cccc(-c3ccn(CCN4CCCCC4)n3)c2)nc1`, the INHIBITION rises from -0.217% to 48.4%.

Going from `Cc1cccn2cc(CC(=O)N(CCN(C)C)CC3CCCO3)nc12` (centres undefined) to `CN(C)CCN(CC1CCCO1)C(=O)Cc1cn2ccccc2n1` (centres undefined), the INHIBITION falls from 58.5% to 28.7%.

First: O=C(Cc1cn2ccsc2n1)N(Cc1ccco1)CC1CCCO1 (centres undefined)
Second: Cc1cnn(CCNCc2csc(-c3ccco3)n2)c1
The INHIBITION of the first is higher: 7.21% for the first, -4.9% for the second.

Going from `Fc1ccc(CN2CCc3ncnc(C4CC4)c3CC2)cc1` to `Cc1nccn1CC1CCCN(Cc2ccc(-c3cccnc3)cc2)C1` (centres undefined), the INHIBITION rises from 39.5% to 66.7%.

Compared with `O=C1CCN(C(=O)c2ncoc2-c2ccco2)c2ncccc2N1`, `c1ccc(OCc2n[nH]c3c2CN(Cc2cccs2)C3)nc1` is lower in INHIBITION: 15.1% for the first, -0.804% for the second.

First: CN1CCC(c2n[nH]c(=O)n2-c2cccc(Cl)c2)CC1
Second: O=c1[nH]nc(C2CC2)n1-c1cccc(Cl)c1
The INHIBITION of the first is higher: 14.1% for the first, -21.7% for the second.

First: CN1CC(c2n[nH]c(=O)n2-c2cccc(Cl)c2)CC1=O (centres undefined)
Second: COCCN1C(=O)[C@@H]2CC[C@H]1CN(C(=O)COc1ccc(F)c(Cl)c1)C2
The INHIBITION of the first is higher: 58.9% for the first, -102% for the second.

First: O=C(c1ccc(N2CCCC2)nc1)N1CCCC(n2cncn2)C1 (centres undefined)
Second: Cc1nn(C)c(C)c1CCC(=O)N1CCCC(n2cncn2)C1 (centres undefined)
The INHIBITION of the first is lower: -29.5% for the first, 27.6% for the second.

Compared with `CN(C)C(=O)CCC1CCCN(Cc2ccc(-c3cccnc3)cc2)C1` (centres undefined), `Cc1nc(C)n(CC2CCCN(Cc3cccnc3)C2)n1` (centres undefined) is lower in INHIBITION: 29.8% for the first, -14.6% for the second.

Going from `Cc1nn(C)c(N(C)C)c1CNCc1ccccc1CO` to `COc1c(CNCc2ccnc(N(C)C)c2)c(C(C)C)nn1C`, the INHIBITION falls from 15.3% to 9.47%.

Going from `Cc1cc(NC(=O)CCn2nc(C)c3ccccc32)n(C)n1` to `CCn1nc(C)cc1NC(=O)CCn1nc(C)c2ccccc21`, the INHIBITION falls from 26.7% to 20.9%.

Compared with `Cc1cc(NC(=O)CCn2nc(C)c3ccccc32)n(C(C)C)n1`, `CCC(C)(C)NC(=O)c1ncn2c1CN(C)S(=O)(=O)c1ccccc1-2` is lower in INHIBITION: 59% for the first, 47.4% for the second.

Going from `CSCC[C@H](NC(=O)N1CCC(Cc2ccccc2)CC1)C(=O)O` to `COCC(=O)N1CC[C@@H](N2CCN(C)CC2)[C@@H]1Cc1ccccc1`, the INHIBITION rises from 20% to 41.6%.

Compared with `CC(NC(=O)C1CCCC1)c1nncn1C(C)C` (centres undefined), `CC(NC(=O)C1CCN(C(=O)C2CC2)CC1)c1nncn1C(C)C` (centres undefined) is lower in INHIBITION: 52.2% for the first, 44% for the second.

Going from `CC(NC(=O)C1CCN(C(C)C)CC1)c1nncn1C1CCCC1` (centres undefined) to `CCCOCC1CCN(C(=O)Cn2ncc(N3CCCC3)cc2=O)C1` (centres undefined), the INHIBITION falls from 17.8% to -13.6%.

First: CCOc1ccccc1C(C(=O)O)N(C)CC1CCOCC1 (centres undefined)
Second: O=C(NCC1CCOCC1)[C@@H]1C[C@@H]2CCN(Cc3ccco3)C[C@H]2O1
The INHIBITION of the first is higher: 41.3% for the first, 2.74% for the second.

First: O=C(NCCn1ccnc1)N1CCCC1c1ccc2c(c1)OCCO2 (centres undefined)
Second: Cc1cnn(CC2CCCN2Cc2cc(=O)n3ccccc3n2)c1 (centres undefined)
The INHIBITION of the first is lower: -1.25% for the first, 28.3% for the second.

Going from `COc1ccc2nnc(CCC(=O)Nc3nc4c(s3)CCCC4)n2n1` to `COc1cccc(S(=O)(=O)NC(=O)COC2CCCCC2)c1`, the INHIBITION rises from -2.09% to 1.78%.

First: CN(C1CCCC1)C(C)(C)C(=O)NCCNC(N)=O
Second: CN(C1CCCC1)C(C)(C)C(=O)NCCS(C)(=O)=O
The INHIBITION of the first is lower: 32.2% for the first, 42.4% for the second.

Compared with `COCCCNC(=O)C(C)(C)N(C)C1CCCC1`, `COCCCNC(=O)CN(C)C(=O)c1cc2cc(C)ccc2nc1C` is lower in INHIBITION: 72.1% for the first, 5.885% for the second.

Compared with `O=C1CCC(=O)c2oc3ccc(Br)cc3c2N1`, `CCn1nnc(NCc2ccc(-c3ccc(Br)cc3)o2)n1` is higher in INHIBITION: 0.207% for the first, 12.3% for the second.

First: COc1cc(CNC(C)Cn2cccn2)cc(OC)c1 (centres undefined)
Second: COc1ccc(CNC(C)Cn2cccn2)cc1OC (centres undefined)
The INHIBITION of the first is lower: 25.1% for the first, 27.8% for the second.

First: CC(Cn1cccn1)NCc1csc(COc2ccccc2)n1 (centres undefined)
Second: CC(Cn1cccn1)NCc1ccc(OCc2ccncc2)cc1 (centres undefined)
The INHIBITION of the first is lower: -2.53% for the first, 56.4% for the second.

Compared with `Cc1cnn(CC(C)NCc2ccc(OCc3cccnc3)cc2)c1` (centres undefined), `Cc1cnn(CC(C)NCc2ccc(OCc3ccncc3)cc2)c1` (centres undefined) is lower in INHIBITION: 58.5% for the first, 54.6% for the second.

Compared with `Cc1cnn(CC(C)NCc2ccccc2OCc2cccnc2)c1` (centres undefined), `Cc1cnn(CC(C)NCc2cccnc2)c1` (centres undefined) is lower in INHIBITION: 13.3% for the first, -3% for the second.

Going from `CC(Cn1cccn1)NCc1cnc(N2CCCC2)nc1` (centres undefined) to `c1cnn(CCNCc2cnc(N3CCCC3)nc2)c1`, the INHIBITION falls from 53.2% to -1.04%.

Compared with `Cc1cnn(CC(C)NCc2ccc(S(C)(=O)=O)cc2)c1` (centres undefined), `Cc1cnn(CCNCc2ccc(S(C)(=O)=O)cc2)c1` is lower in INHIBITION: 56.3% for the first, -13.1% for the second.

First: Cc1cnn(CC(C)NCc2ccc(C#N)cc2)c1 (centres undefined)
Second: Cc1cnn(CC(C)NCc2ccncc2)c1 (centres undefined)
The INHIBITION of the first is higher: 32.8% for the first, -17.6% for the second.

First: c1ccc(Cn2cccn2)c(CNCc2cnc(N3CCCC3)nc2)c1
Second: c1cc(-c2cnccn2)cc(-c2ccn(CCN3CCCC3)n2)c1
The INHIBITION of the first is lower: 22.6% for the first, 55.1% for the second.

Compared with `c1cnc(N2CCO[C@H]3[C@H](OCCN4CCCC4)CC[C@@H]32)nc1`, `c1csc(CN2CCO[C@H]3[C@H](OCCN4CCCC4)CC[C@@H]32)n1` is lower in INHIBITION: 43.8% for the first, 16.8% for the second.

Compared with `CNC(=O)NCC1CCC2(CCN(C(=O)c3cccnc3)CC2)CO1` (centres undefined), `CCOCC1CC2(CCN(C(=O)c3ncccn3)CC2)CO1` (centres undefined) is lower in INHIBITION: 41.2% for the first, 33.4% for the second.

Going from `O=C(Cc1cccs1)N1Cc2nc(CN3CCCC3)oc2C1` to `CN(C)Cc1n[nH]c2c1CCN(Cc1cccs1)C2`, the INHIBITION rises from 30.5% to 34.6%.

First: Cc1cccc(S(=O)(=O)N2C[C@@H]3C[C@H](C(=O)NCC4CC4)[C@H](C2)O3)c1
Second: CC(C)c1cc(C(=O)N2C[C@@H]3CC[C@H]2CN(Cc2cccnc2)C3)no1
The INHIBITION of the first is higher: 2.4% for the first, 2.02% for the second.

First: CCc1nc(N2CCC3(CC2)[C@H](O)C[C@@H]3O)ncc1C
Second: CCO[C@@H]1CO[C@@]2(CCCN(Cc3scnc3C)C2)C1
The INHIBITION of the first is lower: -50.8% for the first, 5.14% for the second.

Compared with `Cc1cnn(CC(C)NCc2cc(=O)n3cc(C)ccc3n2)c1` (centres undefined), `Cc1cnn(CC(C)NCc2cc(=O)n3ccccc3n2)c1` (centres undefined) is higher in INHIBITION: -16.1% for the first, 89.6% for the second.

Going from `Cc1cnn(CC(C)NCc2ccc(OCc3nccn3C)cc2)c1` (centres undefined) to `Cc1cnn(CC(C)NCc2ccc(OCc3cscn3)cc2)c1` (centres undefined), the INHIBITION rises from -34% to -11.4%.

Going from `COc1cc(CNC(C)Cn2cccn2)cc(OC)c1OC` (centres undefined) to `COc1ccc(CNC(C)Cn2cccn2)cc1F` (centres undefined), the INHIBITION rises from 36.4% to 59.4%.

First: Cc1cnn(CCNCc2ccc(OCC(N)=O)cc2)c1
Second: COc1ccc2c(ccn2CCC(=O)NCCC(=O)O)c1
The INHIBITION of the first is lower: -41.1% for the first, 42.1% for the second.

First: CN(C)[C@@H]1CCN(C(=O)c2ccccn2)[C@H]1Cc1cnn(C)c1
Second: Cn1nnc2c1C(COCc1ccccn1)CN(Cc1ccoc1)C2 (centres undefined)
The INHIBITION of the first is lower: 20.6% for the first, 49.2% for the second.

Compared with `CCN1CC(CN(C)Cc2nc(-c3ccc(F)cc3)oc2C)CC1=O` (centres undefined), `CC(C)c1noc(C2CC(=O)N(CCN(C)C)C2)n1` (centres undefined) is lower in INHIBITION: 34.2% for the first, 16.5% for the second.

First: CN(Cc1nc(Cc2cccc(C(F)(F)F)c2)no1)C1CCCCC1
Second: OCC1(O)CCCN(Cc2noc(-c3ccccc3)n2)CC1 (centres undefined)
The INHIBITION of the first is higher: 43.9% for the first, 41.2% for the second.

Compared with `Cn1ccnc1CNc1nccc(-c2ncnn2C)n1`, `Cn1ncnc1-c1ccnc(NCc2ccncc2)n1` is higher in INHIBITION: -29% for the first, 14.5% for the second.

Going from `Cn1ncnc1-c1ccnc(NCCCc2ccncc2)n1` to `c1cc(-c2cnccn2)cc(-c2ccn(CCCN3CCCCC3)n2)c1`, the INHIBITION falls from 94.3% to 26.9%.

Going from `CCN1CCC2(CC1)CC(NC(=O)N(C)C)c1cc(C)ccc12` (centres undefined) to `CCN(C)c1nccc(N2CCN[C@H]3CS(=O)(=O)C[C@H]32)n1`, the INHIBITION rises from 12.2% to 40.9%.

Going from `CC(=O)NCC(=O)NC1CCc2nccn2C1` (centres undefined) to `CN(C)CCCN(C)c1nccc(N2CCN[C@H]3CS(=O)(=O)C[C@H]32)n1`, the INHIBITION rises from 40.6% to 59.3%.

Going from `N#Cc1cc(F)c(NCCc2ccc(F)cc2)c(F)c1` to `N#Cc1cc(F)c(NCc2ccc(F)cc2)c(F)c1`, the INHIBITION rises from 23.9% to 51.7%.

Compared with `N#Cc1cc(F)c(NCCc2ccc(S(N)(=O)=O)cc2)c(F)c1`, `Cc1ccc(-c2cccc(-c3ccn(CCN4CCCC4)n3)c2)nn1` is higher in INHIBITION: 37.8% for the first, 46.8% for the second.

First: c1cc(-c2cnccn2)cc(-c2ccn(CCN3CCCCC3)n2)c1
Second: Cc1cnc(C)c(-c2cccc(-c3ccn(CCN4CCCC4)n3)c2)n1
The INHIBITION of the first is lower: 5.38% for the first, 55.6% for the second.

First: CN(CCN1CCCC1)c1nccc(N2CCN[C@H]3CS(=O)(=O)C[C@H]32)n1
Second: OCCOCc1n[nH]c2c1CN(Cc1ccccn1)C2
The INHIBITION of the first is higher: 45.3% for the first, 35.8% for the second.

First: COCc1n[nH]c2c1CN(Cc1cccs1)C2
Second: OCCOCc1n[nH]c2c1CN(Cc1cccs1)C2
The INHIBITION of the first is higher: 64.5% for the first, 58.5% for the second.

Going from `c1csc(CN2Cc3[nH]nc(COCC4CC4)c3C2)c1` to `c1cncc(OCc2n[nH]c3c2CN(Cc2cccs2)C3)c1`, the INHIBITION rises from 46.7% to 51.2%.

Compared with `c1ccc(CN2Cc3[nH]nc(COc4cccnc4)c3C2)nc1`, `COCc1n[nH]c2c1CN(Cc1ccccn1)C2` is higher in INHIBITION: 25.8% for the first, 47.5% for the second.

`C[S+]([O-])CCNC(=O)N1CCSC(C)(C)C1` (centres undefined) gave an INHIBITION of 25.4%.
